Shown are actives, neighbours in structure and some others; about 6% of the full set was active somewhere.
D1 agonist – activates the human D1 dopamine receptor | P21728 | HEK293 T-REx D1 cells, calcium flux, agonist mode | activation, % at 2 µM | 360,000 tested, 1% active; in the data active = activation above about 30%
Target sequence (P21728 whole entry, looked up): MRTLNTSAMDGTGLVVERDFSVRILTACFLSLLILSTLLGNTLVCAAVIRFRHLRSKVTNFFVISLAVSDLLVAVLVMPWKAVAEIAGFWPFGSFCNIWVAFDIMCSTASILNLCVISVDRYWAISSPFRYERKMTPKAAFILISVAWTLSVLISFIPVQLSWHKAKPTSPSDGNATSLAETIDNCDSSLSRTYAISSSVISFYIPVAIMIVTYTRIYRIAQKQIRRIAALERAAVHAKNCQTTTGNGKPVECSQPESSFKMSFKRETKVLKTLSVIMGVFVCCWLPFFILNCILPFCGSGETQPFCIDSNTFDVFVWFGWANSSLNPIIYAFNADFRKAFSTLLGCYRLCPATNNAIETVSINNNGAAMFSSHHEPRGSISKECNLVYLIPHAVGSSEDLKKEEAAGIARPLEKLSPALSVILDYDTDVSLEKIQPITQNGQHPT
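Inducible HEK293 T-REx D1 cells, force-coupled to calcium signalling, were plated at 4000 cells/well with tetracycline and held overnight at 30 C. After no-wash calcium dye loading, compound-evoked calcium rise over 180 s flagged agonists.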
DRD3 agonist – activates the human D3 dopamine receptor. 410,000 tested, 0.58% active. max activation, %. AID 652048. D3R DiscoveRx beta-arrestin cells, luminescence, 90 min; in the data active = max activation above about 30%
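Cells at 1500/well, incubated overnight, then treated with pinned compounds (dopamine as control) for 90 min at 37 degrees C. DiscoveRx reagent added for 30 - 60 minutes at room temperature; luminescence read.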
D1 antagonist – human D1 dopamine receptor antagonism; P21728; HEK293 TREx D1 cells, calcium flux, dopamine EC80; active compounds read low; activity change, negative = inhibition, % at 10 µM; 360,000 tested, 3.2% active; AID 504652; in the data active = activity change below about -30%
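Allosteric or orthosteric antagonism assessed as attenuation of the calcium response to EC80 dopamine, added 180 s after compound, in induced HEK293 Trex D1 cells loaded with no-wash calcium dye.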
D3 antag – antagonists of human D3 dopamine receptor; P35462; D3R cells, DiscoveRx beta-arrestin luminescence, antagonist mode; active compounds read low; max response, negative = inhibition, %; 360,000 tested, 2.5% active; in the data active = max response below about -50%; inconclusive = no clear call, values can overlap the other calls
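Cells expressing the human receptor were seeded at 1500 cells/well, incubated overnight at 37 degrees C in 5% CO2, then exposed to library compounds with dopamine controls for 90 minutes at 37 degrees C before luminescent detection.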
D1 PAM – human D1 dopamine receptor positive modulation. P21728. HEK293 TREx D1 cells, calcium flux, dopamine EC20 potentiation. potentiation, % at 10 µM. 360,000 tested, 0.036% active. AID 504651; in the data active = potentiation above about 30%
Numbers stand for hits; - = inactive; ? = inconclusive; . = no result shown.

SMILES	D1 agonist	DRD3 agonist	D1 antagonist	D3 antag	D1 PAM
O=C1CC(c2ccccc2)Oc2ccccc21 (configuration not stated)	.	-	.	?	.
Cc1ccc(S(=O)(=O)N2C[C@H]3C(=O)C[C@@H](c4ccccc4C)N(S(=O)(=O)c4ccc(C)cc4)[C@H]3C[C@H]2c2ccccc2)cc1	.	-	.	-	.
COc1ccc(C)cc1NC(=O)CSc1nnc(-c2ccco2)n1N	-	-	-	-	-
COC(=O)c1cc2oc3ccccc3c2n1CC(=O)Nc1ccc(C)cc1Cl	-	-	-	.	-
CCC(c1nnnn1Cc1ccccc1)N1CCN(C/C=C/c2ccccc2)CC1 (configuration not stated)	.	-	.	-99	.
Cc1ccc(CSc2nc3c(c(=O)[nH]2)C(c2ccncc2)C2=C(CCCC2=O)N3)cc1 (configuration not stated)	-	-	-48	-	-
Cc1ccccc1CN1CCN(C2CCC2)CC1CCO (configuration not stated)	-	-	-	-	-
Cc1cc(C(=O)N2CCCC(N3CCN(c4cccc(Cl)c4)CC3)C2)n(C)n1 (configuration not stated)	-	-	-	-	-
CCOCCCNC(=O)C1CCN(c2nn3cc(-c4ccc(F)cc4)nc3s2)CC1	-	-	-	.	-
O=C(CC1Sc2ccccc2NC1=O)NNc1cc(Cl)ccc1Cl (configuration not stated)	.	35.8	.	-	.
Cc1ccc(N/C(N)=N/c2nc(C)cc(C)n2)cc1	-	-	-74	-	-
CCc1cc2c(SCc3ccc(C(=O)OC)o3)ncnc2s1	-	-	-32	-	-
Cc1sc(-n2c(C)cc(/C=C3\SC(=S)NC3=O)c2C)c(C#N)c1C	-	-	-	-70.6	-
Cc1ccccc1CNC(=O)CCn1nc(C)c2c(C)n(-c3ccccc3)nc2c1=O	-	-	-	-	-
COc1cc(/C=N/NC(=O)Cc2ccccc2)cc([N+](=O)[O-])c1O	-	-	-	-56	-
CCCNC(=O)C1(C)CCCN(Cc2csc3ccccc23)C1 (configuration not stated)	.	-	.	-53	.
Cc1ccc(Cl)cc1NC(=O)c1ccc(-c2nc(CSc3ccccc3)c(C)o2)cc1	-	-	-	.	-
CC(=O)c1cccc(NC(=O)COC(=O)[C@@H](NC(=O)OCc2ccccc2)C(C)C)c1	-	-	-95	-	-
O=C(NCCCc1ccccc1)c1nn(-c2ccccc2F)nc1CO	-	-	-	.	-
Cn1c(NCCCN2CCOCC2)nc2c1c(=O)n(Cc1ccc(Cl)cc1)c(=O)n2C	-	-	-	-	-
COc1ccc(/C=C2\CC/C(=C\c3ccc(OC)c(OC)c3)C2=O)cc1OC	-	-	-	-	-
COc1cccc(-c2ccc(CN3C(C(C)C)C(=O)N(Cc4cn(CCC5OCCO5)nn4)CCS3(=O)=O)cc2)c1OC (configuration not stated)	.	-	.	-	.
CCCOC(=O)NC(CC)COC(=O)Nc1cc(C)ccc1C (configuration not stated)	-	-	-	-87	-
Cc1ccc(NS(=O)(=O)c2cc(C(=O)N3CCCC3)ccc2C)cc1C	-	-	-	-	-
CCOc1ccc(C(=O)CCC(=O)N(CC)CC(=O)NCc2cccs2)cc1	-	-	-	-	-
SMILES	D1 agonist	DRD3 agonist	D1 antagonist	D3 antag	D1 PAM
O=C(NN=C1CCCC1)c1cc(Br)ccc1O	-	-	-	-	-
CC(C)CNC(=O)NC(=O)COC(=O)Cn1cnc2ccccc2c1=O	-	-	-	-	-
Cc1ccc(S(=O)(=O)N2CCC(c3ccncc3)CC2)c(C)c1	-	-	-34	.	-
Cc1sc2ncn(CC(=O)NCC3COc4ccccc4O3)c(=O)c2c1S(=O)(=O)N1CCCCC1 (configuration not stated)	-	-	-37	-	-
CCSc1nc2c([nH]c3ccccc32)c(=O)n1-c1ccc(OC)cc1	-	-	-	.	-
COc1ccc(/C(C)=N/N=C2/NC(=O)CC(C(=O)O)S2)cc1F (configuration not stated)	-	-	-31	-	-
CC1=C(C(=O)N2CCCCCC2)CC(CC(=O)NCCCN(C)C)C(=O)N1Cc1ccc(F)cc1 (configuration not stated)	.	-	.	-	.
c1ccc(Cn2nnnc2C(c2cccs2)N2CCc3ccccc3C2)cc1 (configuration not stated)	-	-	-	-68.5	-
CC(=O)c1cc2c(cc1NS(=O)(=O)c1ccc(C)cc1)OCCO2	-	-	-37	-	-
Cc1ccc(Cc2cnc(NC(=O)c3ccc4c(c3)CC(c3ccccc3)OC4=O)s2)cc1 (configuration not stated)	-	-	-31	.	-
CCOC(=O)C1=CCN(S(=O)(=O)c2ccccc2C)C1c1ccc(C)cc1 (configuration not stated)	.	-	.	-	.
Cc1cc(C(=O)N2CCC2(C)C(=O)NS(=O)(=O)c2cccc(OC(F)F)c2)nn1C (configuration not stated)	.	74.0	.	-	.
COc1ccc(NC(=O)c2ccco2)cc1NC(=O)c1cccc(C)c1OC	-	-	-30.7	.	-

From PubChem
